D3 antag: antagonists of human D3 dopamine receptor; P35462; D3R cells, DiscoveRx beta-arrestin luminescence, antagonist mode; stronger effect = lower value; max response, negative = inhibition, %; 360,000 compounds, 2.5% hits; AID 652054; in the data active = max response below about -50%; inconclusive = no clear call, values can overlap the other calls; also: % is scaled to controls: 0 for no effect and ±100 for the full control effect
Target sequence (P35462 whole entry, looked up): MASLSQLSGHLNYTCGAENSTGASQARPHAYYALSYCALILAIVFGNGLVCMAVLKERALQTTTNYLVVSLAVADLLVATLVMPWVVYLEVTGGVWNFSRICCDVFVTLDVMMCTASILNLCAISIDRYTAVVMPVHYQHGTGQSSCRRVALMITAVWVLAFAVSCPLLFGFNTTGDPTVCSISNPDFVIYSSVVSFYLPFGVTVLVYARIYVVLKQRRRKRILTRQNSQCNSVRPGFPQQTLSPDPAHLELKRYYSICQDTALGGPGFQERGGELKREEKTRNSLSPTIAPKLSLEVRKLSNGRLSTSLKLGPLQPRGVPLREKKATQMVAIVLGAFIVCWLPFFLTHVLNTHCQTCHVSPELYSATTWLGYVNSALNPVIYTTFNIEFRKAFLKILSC
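Cells expressing the human receptor were seeded at 1500 cells/well, incubated overnight at 37 degrees C in 5% CO2, then exposed to library compounds with dopamine controls for 90 minutes at 37 degrees C before luminescent detection.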
DRD3 agonist: agonists of human D3 dopamine receptor; D3R DiscoveRx beta-arrestin cells, luminescence, 90 min; P35462; 410,000 compounds, 0.58% hits; AID 652048; max activation, %; in the data active = max activation above about 30%; also: 0% is about no effect
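Agonist mode: compounds and dopamine controls were applied to plated cells for 90 min at 37 degrees C after an overnight attachment at 1500 cells/well. Luminescent read-out followed 30 - 60 minutes at room temperature with DiscoveRx detection reagent.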
TDP1 cell CPT: growth inhibition of DT40 Tdp1-/-;hTDP1 cells with camptothecin (screen for TDP1 inhibitors); chicken DT40 Tdp1-/-;hTDP1 cells + 20 nM CPT, ATP luminescence, 48 h; Potency, µM (doses to about 46.2 µM), for the others: at the highest dose activity change, negative = growth inhibition, usual class: inhibitors; 420,000 compounds, 12% hits; AID 686979; also: potency is read from the fitted curve at half-maximal effect; % is scaled to controls: 0 for no effect and ±100 for the full control effect; nearly all actives have a fitted effect of over 55% in size
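Chicken DT40 Tdp1-/- cells stably complemented with human TDP1 were seeded at 400 cells/well in medium containing 20 nM camptothecin, exposed to pin-transferred compounds, and grown at 37 °C for at least 48 hr. Viability was read as ATP luminescence.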
ClpP mod: qHTS Assay for Activators of ClpP; ATP-dependent Clp protease proteolytic subunit (Bacillus subtilis (strain 168)), P80244; purified B. subtilis ClpP, FRET peptide cleavage, 20 min; Potency, µM (titrated, usually from 57.5 µM), without a hit: at the top dose activity change, negative = active; 340,000 compounds, 1.9% hits; AID 651965, 2013; active = well fitted falling curve with a large enough effect; inconclusive = small, poorly fitted or top-dose-only effect; inactive = no such curve, though single readings can be large or run the other way; also: potency is read from the fitted curve at half-maximal effect; the source files actives as falling curves though it sought activators and does not explain the sign; nearly all actives have a fitted effect of over 65% in size
Target sequence (P80244 whole entry, looked up): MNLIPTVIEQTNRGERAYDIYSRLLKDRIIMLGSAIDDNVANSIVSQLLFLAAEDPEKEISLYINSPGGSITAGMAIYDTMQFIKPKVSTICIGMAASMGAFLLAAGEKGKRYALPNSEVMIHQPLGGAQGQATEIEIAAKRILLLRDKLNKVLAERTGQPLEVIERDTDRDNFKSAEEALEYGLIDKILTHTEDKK
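Buffer: 100 mM Tris/HCl pH8, 100 mM KCl, 0.05% low protease BSA, 2.5% glycerol, 0.01% Tween-20. ClpP 10 microg/mL final; 20 min RT; delta FRET normalized to ADEP and DMSO controls.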
DT40 TDP1 no CPT: qHTS for Inhibitors of human tyrosyl-DNA phosphodiesterase 1 (TDP1): qHTS in cells in absence of CPT; DT40 Tdp1-/- hTDP1 cells, no CPT, ATP luminescence, 48 h; Potency, µM (doses to about 46.2 µM), without a hit: top-dose activity change, negative = growth inhibition, hits mostly inhibitors; 420,000 compounds, 15% hits; AID 686978, 2013; also: potency is read from the fitted curve at half-maximal effect; % is scaled to controls: 0 for no effect and ±100 for the full control effect; nearly all actives have a fitted effect of over 55% in size
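Growth kinetics read by CellTiter-Glo luminescence after ≥48 hr at 37 °C. Cells: DT40 Tdp1-/- stably carrying human TDP1, 400 per well, compound exposure in the absence of CPT (DMSO vehicle).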
IL1B secr inh: inhibitors of inflammasome signaling (IL-1 beta secretion) | 360,000 compounds, 4.7% hits | THP-1 LPS/ATP IL-1B secretion, AlphaLISA, 16 h; stronger effect = lower value | activity change, % at 57.5 µM; in the data active = activity change below about -50%; inconclusive = mostly about -30% to -49%; also: % is scaled to controls: 0 for no effect and ±100 for the full control effect
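THP-1 cells pretreated 1 hr with compounds (up to 57.5 uM final), then stimulated with LPS (250 ng/mL final) plus ATP (1.25 mM final); secreted IL-1B measured by AlphaLISA after 16 hr, decreased signal indicating inhibition.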
An asterisk follows results filed as active; ? = inconclusive; . = no result given; [ ] = remark or other dose. A selection: hits, their analogues and other compounds. The true share with any hit is near 21%. Unless noted, calls follow the shape of the dose curve; as a rule, active = well fitted inhibition curve with a large enough effect; inconclusive = small, poorly fitted or top-dose-only effect; inactive = flat fitted curve, though single readings scatter.

SMILES | D3 antag | DRD3 agonist | TDP1 cell CPT | ClpP mod | DT40 TDP1 no CPT | IL1B secr inh
Cn1cc(Cl)c(/C(N)=N/OC(=O)c2ccccc2C(F)(F)F)n1 | -11.4 | -4.2 | -14.0% | -0.8% | 0.0% | -9.8
CCC1(c2ccccc2)NC(=O)N(CC(=O)NC2CCCC2)C1=O (centres undefined) | 18.0 | 3.7 | 6.8% | -1.5% | -16.2% | 2.9
CC(=O)Nc1ccc(S(=O)(=O)N2CCN(c3ccc(C)c(C)c3)CC2)cc1 | . | -3.6 | . | 0.0% | . | .
C/C=C/COc1nc2c(c(=O)n(C)c(=O)n2C)n1C | 0.0 | 3.8 | 23.1µM* | 0.1% | 14.6µM* | -5.5
COc1ccc(N(CC(=O)Nc2ccc3c(c2)OCO3)S(=O)(=O)c2ccc(F)cc2)cc1 | -2.5 | -6.0 | ? | -2.5% | ? | 0.0
CC(Oc1nc2c(c(=O)n(C)c(=O)n2C)n1C)C1CCCCC1 (centres undefined) | 30.5 | -9.2 | 23.1µM* | -3.6% | 16.4µM* | 0.0
FC(F)(F)c1nc(NCc2ccccc2)c2nnn(Cc3ccccc3)c2n1 | 19.6 | 15.8 | ? | -5.2% | ? | 3.6
COC(=O)C1=CN(Cc2cccs2)C=C(C(=O)OC)C1c1cccc(OC)c1OC | -15.1 | 3.3 | 2.3% | 31.6µM* | -3.7% | 14.1
Cc1ccc(CN2C(=O)CCC2(C)c2nnnn2-c2c(C)cccc2C)cc1 (centres undefined) | 1.1 | 2.5 | 18.4µM* | 2.1% | 16.4µM* | 15.1
COc1cccc(NC(=O)Cn2nc(-c3ccncc3)ccc2=O)c1 | . | 0.8 | -1.5% | -0.7% | -0.1% | .
CCOc1ccccc1N1CC(C(=O)Nc2ccc(S(=O)(=O)N3CCCCC3)cc2)CC1=O (centres undefined) | 14.7 | 3.8 | 13µM* | -0.4% | 13µM* | 1.8
O=C(CSc1nnc2ccccn12)Nc1ccc(S(=O)(=O)N2CCOCC2)cc1 | 8.0 | -5.9 | -2.4% | -11.0% | -0.2% | 16.6
Cc1cc2c(cc1S(=O)(=O)Nc1ccc(C(C)C)cc1)OCCN2C | . | 9.6 | ? | -7.3% | 16.4µM* | .
COc1ccc(C(=O)Nc2ccc3ccccc3n2)c(OC)c1OC | 11.3 | 1.1 | ? | 3.9% | ? | -76.1*
COc1ccc(C(=O)NCC(C)NC(=O)c2ccc(OC)c(OC)c2)cc1OC (centres undefined) | 1.4 | 2.1 | 0.7% | -0.8% | 3.6% | -5.4
CCCC(=O)c1ccc(OC(=O)c2c(-c3ccccc3Cl)noc2C)cc1 | . | -2.9 | ? | -1.2% | ? | .
CN(c1ccccc1)S(=O)(=O)c1cccc(NC(=O)C2CCCO2)c1 (centres undefined) | -4.9 | -0.8 | -19.2% | -2.0% | -24.8% | -10.8
CCOc1ccc(CCNC(=O)Cn2nc(C)n3c(cc4occc43)c2=O)cc1OCC | . | -11.3 | -22.9% | -1.5% | -28.1% | .
O=C(CN1C(=O)COc2ccccc21)NCCc1ccc(Cl)cc1 | . | -2.6 | -4.4% | 1.9% | -7.7% | .
O=[N+]([O-])c1ccc(N2N=C(c3ccco3)CC2c2ccccc2)cc1 (centres undefined) | 20.4 | -12.3 | ? | -1.4% | ? | -55.1*
CN1CCN(C2CN(Cc3cn(Cc4cccc(C(F)(F)F)c4)nn3)S(=O)(=O)C2)CC1 (centres undefined) | -50.9* | -2.2 | -9.6% | 0.2% | -15.5% | 0.0
CNCCCOc1ccc(Cl)cc1C(C)(C)C | ? | -12.0 | ? | . | 16.4µM* | -71.9*
CC1=NN(C(=S)Nc2ccccc2)C(C)(C)C1 | -20.1 | -4.0 | 0.0% | . | -9.3% | -14.0
C/C(=N\NC(=O)c1ccc(C)cc1)c1c(C)[nH]n(-c2ccccc2)c1=O | -8.4 | 1.4 | 4.61µM* | 13.2% | 4.11µM* | 129.7
CCOC(=O)c1[nH]c2c(c1Cc1ccccc1OC)C(=O)CC(c1ccccc1)C2 (centres undefined) | . | -6.2 | ? | -3.9% | ? | .
SMILES | D3 antag | DRD3 agonist | TDP1 cell CPT | ClpP mod | DT40 TDP1 no CPT | IL1B secr inh
COc1ccc(C(=O)Cn2c(C(=O)/C=C/c3ccccc3)nc3ccccc32)cc1 | ? | -9.1 | 14.6µM* | 7.7% | 23.1µM* | -27.0
O=C(Nc1cc(N2CCOCC2)ncn1)c1ccc(F)cc1 | 1.3 | -7.5 | -13.1% | . | 5.8µM* | -20.2
CCOC(=O)N1CCN(c2nc(-c3cccs3)nc3ccccc23)CC1 | 67.1 | 2.0 | 23.1µM* | . | 14.6µM* | ?
CC1CCc2nc(NC(=O)COc3ccc(C(C)(C)C)cc3)sc2C1 (centres undefined) | . | 4.2 | ? | -2.2% | ? | .
COc1cccc(C(=O)Nc2nc3c(s2)CCCC3)c1 | . | -25.4 | ? | -2.0% | ? | .
C(=N\Nc1nc2ccccc2[nH]1)/c1ccc2ncccc2c1 | 11.6 | -13.8 | ? | . | 0.82µM* | 0.1
CCn1c(SCc2nc(-c3ccc(Cl)cc3)no2)nnc1-c1ccco1 | 4.5 | -3.4 | ? | 1.6% | 20.6µM* | ?
COc1ccc(C(=O)/C=C/c2ccc(OC)c(COc3ccc(F)cc3)c2)cc1 | 11.9 | 1.2 | ? | -6.9% | ? | -93.3*
COC(=O)/C(=C1/Oc2cc(C)oc(=O)c2S1)C(F)(F)F | -26.2 | 3.9 | 2.31µM* | -3.9% | 2.06µM* | -102.1*
Cc1cc(C)cc(OCC(O)CN2CCN(Cc3ccc4c(c3)OCO4)CC2)c1 (centres undefined) | -20.2 | -2.9 | 13µM* | . | 20.6µM* | -5.1
COC(=O)C1=CN(Cc2ccc(OC)c(OC)c2)C=C(C(=O)OC)C1c1cccc(OC)c1OC | 0.8 | -3.5 | ? | -1.8% | ? | -6.9

Screening results (PubChem)
